The panel holds about 83,000 compounds, 20% with a hit somewhere; the sample as a whole holds those more often.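 The test compound was applied at a single concentration to cells in 96-well plates for 48 hours, and percent growth was recorded.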 Values without a mark were called inactive. Active and inactive are the calls of the source.

The assay has as its system A549/ATCC NSCLC. Description: NCI-60 one-dose screen, 48 h (100 = growth as untreated, 0 = no growth, -100 = all killed). As to conditions: 10 µM. As to the method: Growth inhibition of the A549/ATCC human Non-Small Cell Lung tumor cell line is measured as a screen for anti-cancer activity. Cells are grown in 96 well plates and exposed to the test compound for 48 hours. Compounds are tested at a single concentration, which is 10^-5 M for most compounds. The reported endpoint is percent growth (GI% or GIPRCNT), where numbers from 0 - 100% represent growth inhibition, and numbers from -100% - 0 represent cell death. For example, a value of 40 represents 60% growth inhibition. A value of 0 means no net growth occurred over the course of the experiment. A value of -40 indicates 40% of cells at the beginning of the experiment died by the end of the experiment. A value of -100 means all cells are dead at the end of the experiment.
NCI-60 Human Tumor Cell Lines Screen was performed using the standard one-dose NCI protocol, which is described in more detail at https://dtp.cancer.gov/discovery_development/nci-60/default.htm.
Compounds with GIPRCNT values below 10 were considered active. Activity score was based on GIPRCNT using the following formula: […]
Score is 0 for GIPRCNT values of 100 or above, 50 for GIPRCNT values of 0, and 100 for GIPRCNT values of -100.
Regarding `O=c1c2ccccc2nc(COc2ccccc2)n1/N=C/c1ccc(N2CCOCC2)cc1`, the growth was 73.7%.

As to `COc1ccc(/C=C/C(=O)c2ccc(S(=O)(=O)NCCNc3nc(Nc4ccc(F)cc4)nc(N(C)C)n3)cc2)cc1`, the growth is 50.1%. The value for `O=C(NO)c1ccc(CN2CCN(c3nc(-c4ccccc4)c4ccccc4n3)CC2)cc1` was 1.35% (active); that for `CC(=O)Nc1ccc(-n2cnc3cc(-c4ccc(O)cc4)ccc32)cc1F` was 33.8%; that for `CN1CCN(c2ccc(Nc3nc(NCCNC(=O)c4ccc(C(F)(F)F)cc4)c4sccc4n3)cc2)CC1` was 28.1%. With `O=C(N/N=C/c1ccc(B(O)O)o1)c1[nH]c2ccc(Br)cc2c1-c1ccccc1` the figure was 31.1%; with `O=C(Nc1ccc(OCC(=O)c2ccccc2)cc1)Nc1ccc(Cl)c(C(F)(F)F)c1`, 25.4%. Regarding `Cc1cccc2cc(-c3cc(-c4ccccc4)nc(=O)[nH]3)c(Cl)nc12`, the growth was 96.4%. On to `NS(=O)(=O)c1ccc(NC(=O)CSc2ccc(-c3ccc(Cl)cc3)nn2)c(Br)c1`, for which the growth is 28.5%. The value for `O=C1c2ccccc2C(=O)c2c1c(C(=O)c1ccc(Cl)cc1)n1c2ccc2c3ccccc3ccc21` was 102%. The value for `CC1(C)CC[C@]2(C(=O)Nc3ccccc3)CC[C@]3(C)C(=CC[C@@H]4[C@@]5(C)CC[C@H](N)C(C)(C)[C@@H]5CC[C@]43C)[C@H]2C1` was 74.4%.

On to `COc1ccc(NC(=O)Cn2c(/C=C/c3ccc(N(C)C)cc3)nc3ccccc3c2=O)cc1`, for which the growth was 15.2%. For `COc1ccc(-c2c(N)c(=O)n(C)c3ccccc23)cc1`, the growth is 92.1%. With `O=C(Cc1ccc2c(c1)CN(C1CCC(=O)NC1=O)C2=O)NCc1cccc2ccccc12` (stereo not given) the figure was 7.72% (active); with `CN1CCN(c2ccc(C(=O)/C=C/c3cc(C(F)(F)F)ccc3Cl)cc2)CC1`, -78.1% (active). On to `O=C(Nc1ccc(OCc2ccccc2)cc1)Nc1ccc(Cl)c(C(F)(F)F)c1`, for which the growth was 5.97% (active). With `CN1CCN(c2ccc(Nc3nc(NCCCNC(=O)c4ccccc4)c4sccc4n3)cc2)CC1` the figure was 72.5%.

For the compound `COC[C@@H](CC(C)C)N=C1NC(=O)/C(=C/c2ccc3ncsc3c2)N1`, the growth is 13.5%. Regarding `Brc1ccc(N/N=C/c2c[nH]c3ccccc23)nc1`, the growth is 37.7%. The value for `COc1ccc(-c2ccc(/C=N/NC(=O)c3[nH]c4ccc(Br)cc4c3-c3ccccc3)o2)cc1` was 42.5%. The value for `COc1ccc(-c2ccc(SCC(=O)Nc3ccc(C#N)cc3)nn2)cc1` was 96.3%; that for `CC(=O)Nc1ccc(-c2cn(-c3cccc(C(=O)Nc4cc(CN5CCOCC5)cc(C(F)(F)F)c4)c3)nn2)cn1` was -74.7% (active); that for `CN1CCO/C1=C(/NC(=O)c1ccc(Cl)cc1)[P+](c1ccccc1)(c1ccccc1)c1ccccc1` was 102%. With `Cc1cccc2cc(-c3cc(-c4ccccc4)nc(=S)[nH]3)c(Cl)nc12` the figure was 95.9%. Take `CO[C@H]1CSS[C@@H]1Cn1nc(-c2ccc(Oc3ccccc3)cc2)c2c(N)ncnc21`: the growth was 22.1%. For `N#C/C(=C\c1ccc(N(c2ccccc2)c2ccccc2)cc1)C(N)=O`, the growth was 36.3%.

In the case of `CCOc1ccc(/C=N/NC(=O)Cn2nc(Cc3ccc([N+](=O)[O-])cc3)c3onc(C)c3c2=O)cc1`, the growth was -23.6% (active).

As for `COc1ccsc1/C=N/NC(=O)c1[nH]c2ccc(Br)cc2c1-c1ccccc1`, the growth is 11.7%.

On to `O=C(CSc1nnc(-c2ccc3nc(-c4ccccc4)[nH]c3c2)o1)Nc1ccc(Cl)cc1`, for which the growth was 57.1%. In the case of `N#Cc1c(NC(=O)c2ccc(C(F)(F)F)cc2C(F)(F)F)sc2c1CCC(=O)C2`, the growth is 9.8% (active). With `Cc1ccc(-c2nc3ccc(C(=O)N=Nc4c(O)[nH]c5ccc(Br)cc45)cc3[nH]2)cc1` the figure was 87.1%.

For the compound `CN1CCN(Cc2ccc(NC(=O)c3cncc(C#Cc4cnc5ccc(N[C@H]6CCOC6)nn45)c3)cc2C(F)(F)F)CC1`, the growth was -59.9% (active). The value for `COc1cccc(C(N)=Nc2ccc(OCCCCCCn3cncn3)cc2)c1` was 26.5%; that for `Cc1cccc(NC(=O)CSc2nc3ccc(F)cc3c(=O)n2-c2ccc(Cl)cc2)c1C` was 72.5%; that for `CC(=O)Nc1nc(-c2ccc(N3CCN(C)CC3)c(NS(=O)(=O)c3ccc(C(F)(F)F)cc3)c2)cs1` was 55.5%. With `C/C(=N\N=C\c1ccc(N(C)C)cc1)c1ccc2c(c1)Nc1ccccc1S2` the figure was 50.5%; with `O=C(NO)c1ccc(Cn2ccc3c(Nc4ccccc4)ncnc32)cc1`, 25.3%. Regarding `COc1cc2c3c(n(CCCn4ccnc4)c(=O)c2cc1OC)-c1nc2c(cc1C3=O)OCO2`, the growth is 47.7%. The value for `COc1ccc2[nH]c(=O)c(CSc3nccc(-c4ccc(Cl)cc4)n3)cc2c1` was 2.57% (active); that for `CN1CCc2c(sc3ncnc(N/N=C/c4cn(-c5ccccc5)nc4-c4ccc(Cl)cc4)c23)C1` was 26.3%.

The record behind these values is PubChem BioAssay (NCI).
